Among all 360,000 compounds or so, about 17,000 (4.7%) were called active. Not shown: some 5% with an inconclusive outcome. Many of the other results were omitted from the sample, so actives are more common in it than they were. Values without a mark were called inactive. Rule as the data show it: active = activity change below about -50%; inconclusive = mostly about -30% to -49%; inactive = weaker than that.
% is scaled to controls: 0 for no effect and ±100 for the full control effect.

A short description of the assay: qHTS for Inhibitors of Inflammasome Signaling: IL-1-beta AlphaLISA Primary Screen. Particulars: THP-1 LPS/ATP IL-1B secretion, 16 h; at 57.5 µM, active compounds read low. The gist of the method:
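THP-1 cells pretreated 1 hr with compounds (up to 57.5 uM final), then stimulated with LPS (250 ng/mL final) plus ATP (1.25 mM final); secreted IL-1B measured by AlphaLISA after 16 hr, decreased signal indicating inhibition.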
Take `Cn1c(=N)n(CC(O)c2ccccc2)c2ccccc21` (centres undefined): the activity change was 35.9%.

On to `COc1ccc(C2CC(c3cccs3)=Nc3ccccc3S2)cc1OC` (centres undefined), for which the activity change was -56.2% (active).

With `CCOc1ccc(S(=O)(=O)N2CCC(C(=O)NCc3ccccn3)CC2)cc1Cl`, the activity change was -5.47%.

As to `C=CCn1c(SCC(=O)c2ccc(Br)cc2)nnc1C(C)NC(=O)Cc1ccc(OC)cc1` (centres undefined), the activity change is 18.8%.

Regarding `O=C(Nc1cc(S(=O)(=O)N2CCCCC2)ccc1Cl)C1COc2ccccc2O1` (centres undefined), the activity change is -6.17%.

For `CN1OC[C@@H]2CN[C@H](c3ccc(-c4ccccc4)cc3)C[C@@H]21`, the activity change was -4.9%.

For `O=C(NCCc1ccc(F)cc1)c1n[nH]c2ccccc12`, the activity change was 29.4%.

`CC1(C(=O)NS(=O)(=O)c2ccccc2)CCN1C(=O)Cc1ccc(-c2ccccc2)cc1` (centres undefined): the activity change was -14.7%.

For the compound `CN(CC(=O)O)C(=O)c1ccccc1`, the activity change was 19.1%.

Regarding `Cc1cc(Cl)ccc1N1C(=O)CC(SCCC(=O)O)C1=O` (centres undefined), the activity change is 9.22%.

In the case of `CCc1nc2ccc(C(=O)NCc3ccc(OC)cc3)cn2c1N(CC)Cc1cccc(Br)c1`, the activity change was -70.8% (active).

On to `COc1ccccc1/C=C1\SC(=O)N(CCC(=O)N(C)C2CCS(=O)(=O)C2)C1=O` (centres undefined), for which the activity change was -15.1%.

Turning to `COc1cc(/C=C/CNC[C@H]2O[C@@H](n3cnc(C(N)=O)n3)[C@H](O)[C@@H]2O)ccc1O`, the activity change is -17.5%.

`O=C(CN(Cc1ccc(Br)cc1)S(=O)(=O)c1ccccc1)NCc1ccncc1`: the activity change is -5.94%.

On to `O=S(=O)(Nc1ccc2[nH]ncc2c1)c1ccccc1Cl`, for which the activity change is -6.19%.

With `COc1ccc(C(=O)NC(=S)N2CCCCC2c2cccnc2)cc1OC` (centres undefined), the activity change is -16.3%.

Consider `NS(=O)(=O)c1ccc(CNC(=O)c2cc(S(=O)(=O)N3CCOCC3)ccc2N2CCCC2)cc1`, for which the activity change was -15.8%.

Regarding `CN(C)c1nc(=Nc2cccc(Cl)c2)ss1`, the activity change is -9.51%.

As for `O=C(C(=O)N1CCN(c2ccccc2)CC1)c1ccc2c(c1)OCO2`, the activity change was -2.25%.

With `O=S1(=O)CC(N2CCN(Cc3ccccc3F)CC2)CN1Cc1cn(Cc2cccc(C(F)(F)F)c2)nn1` (centres undefined), the activity change was -6.73%.

`O=C(Nc1ccc(S(=O)(=O)N2CCCCCC2)cc1)c1c(F)cccc1F`: the activity change is -9.91%.

For the compound `Cc1ccc(S(=O)(=O)CC(=O)NC(C)c2ccccc2)cc1` (centres undefined), the activity change is 0.147%.

On to `CC(C)CC1C(=O)N(Cc2cn(CC3CCCCC3)nn2)CCS(=O)(=O)N1Cc1ccc(-c2ccc(Cl)cc2)cc1` (centres undefined), for which the activity change was -2.11%.

Consider `CCN(CC)S(=O)(=O)c1ccc(N2CCOCC2)c(NC(=O)c2ccc(=O)n(C)n2)c1`, for which the activity change is 8.34%.

`Cc1nn(C)cc1S(=O)(=O)N1CCN(c2ccc(F)cc2)CC1`: the activity change was 1.55%.

For the compound `CN(c1ccccc1)c1nc(N)c([N+](=O)[O-])c(NCc2ccco2)n1`, the activity change is -23.7%.

As to `CC(C)(C)OC(=O)NC(Cc1ccccc1)C(=O)NC(CSC1CCCCO1)C(=O)NN` (centres undefined), the activity change is -12%.

Regarding `COc1cccc(/C=C2\C=C(c3ccc(C)cc3)OC2=O)c1OC(C)=O`, the activity change is -5.9%.

With `O=C(CCCN1CCc2[nH]c3ccc(F)cc3c2C1)c1ccc(F)cc1`, the activity change is -79.8% (active).

Regarding `Cc1c(NS(=O)(=O)c2ccc(NC3CCCC3)c([N+](=O)[O-])c2)c(=O)n(-c2ccccc2)n1C`, the activity change was -9.94%.

Consider `Cc1ccc(N2NC(=O)/C(=C/C=C/c3ccco3)C2=O)cc1C`, for which the activity change is -62.6% (active).

Take `CCCCCc1c(-c2ccc(OC)c(OC)c2)ncn1CCc1ccccc1OC`: the activity change is -71.5% (active).

Take `COc1ccc(/C=C/C2=CC(C)(C)NC(=S)N2)c(OC)c1`: the activity change was -87.3% (active).

Regarding `N#C/C(=C(\O)C(F)(F)F)c1nnc2n1CCCCC2`, the activity change is 11.5%.

In the case of `CCOC(=O)c1cc(-c2sc(NC(=O)c3ccccc3)nc2C)n(-c2ccc(Br)cc2)n1`, the activity change is -4.38%.

Take `CC(C)(C)OC(=O)C[C@@H]1C/C=C\C[C@@H](CC(=O)N(CCO)Cc2ccccc2)C(=O)N[C@H](Cc2ccccc2)COC1=O`: the activity change was -12.5%.

As to `Cc1cccc(C(=O)C(O)(c2ccccc2)C2CCCCC2=O)c1` (centres undefined), the activity change is 16.6%.

`COc1ccc(Cl)cc1C(=O)NNC(=O)c1nc2nc(C)cc(C)n2n1`: the activity change is 27%.

With `Cc1cc(C)n2c(Nc3c(C)cccc3C)c(CCc3ccccc3)nc2n1`, the activity change is 0%.

As for `O=c1nc(NO)ccn1C1CCCO1` (centres undefined), the activity change is 13.7%.

In the case of `Cc1cc(N2CCN(C)CC2)nc2ccc(NC(=S)N3CCOCC3)cc12`, the activity change is -0.695%.

On to `CCC(=O)Nc1nc2ccccc2n1Cc1ccccc1C`, for which the activity change is -56% (active).

On to `CN(CC(=O)Nc1cccc(F)c1)C(=O)C1=COCCO1`, for which the activity change is 2.81%.

For the compound `COc1ccc(C2CC(c3cccs3)=NN2C(=O)COC(=O)c2cc3ccccc3cc2O)cc1OC` (centres undefined), the activity change was 12.7%.

As for `COc1ccc(CCNC(=O)COc2cc(C)cc3oc(=O)c(C)c(C)c23)cc1OC`, the activity change is -1.44%.

As for `Cc1ccc(CNC(=O)C2CCN(S(=O)(=O)c3ccc4nc5c(c(C(=O)O)c4c3)CC(C)CC5)CC2)cc1` (centres undefined), the activity change is 1.65%.

On to `COc1ccc(OC)c(-n2cc3c(=O)n(C)c(=O)n(C)c3c2)c1`, for which the activity change is 33%.

`CCCNC(=O)C1(C)CCCN(C(=O)c2cccc(OC(C)=O)c2C)C1` (centres undefined): the activity change is 1.04%.

Turning to `COc1ccccc1NC(=O)CSc1nc2sc3c(c2c(=O)n1-c1ccccc1)CCN(C)C3`, the activity change was -4.77%.

Consider `CCS(=O)(=O)N1CCN(C(=O)c2cccs2)CC1`, for which the activity change is 38.7%.

Turning to `S=C(NCC1CCCO1)N1CCN(c2ccc(Cl)c(Cl)c2)CC1` (centres undefined), the activity change is -64.9% (active).

As to `CN(CCc1ccccc1)c1ccc([N+](=O)[O-])cn1`, the activity change is 25.8%.

On to `CC1(C(=O)Nc2cccc3c2CCCC3)CCN1C(=O)C1(c2ccccc2)CC1` (centres undefined), for which the activity change was 2.24%.

Turning to `CN1C(c2ccc(F)cc2)=CS/C1=C(/C#N)c1nnc2n1-c1ccccc1SC2`, the activity change was -68.6% (active).

Turning to `CN1CCN(c2nc(Nc3ccc(O)cc3)nc3ccccc23)CC1`, the activity change was -96.2% (active).

`Cc1cc(Br)cn2c(Cc3cccc(F)c3)c(-c3cccc(Br)c3)nc12`: the activity change was 25.5%.

For `CCOc1ccccc1N1CCN(C(=O)COc2ccc3c(C)cc(=O)oc3c2)CC1`, the activity change is 23%.

`N=C1C(c2nc3ccccc3s2)=C(O)CN1NC(=O)c1ccc([N+](=O)[O-])cc1`: the activity change was -90.6% (active).

Consider `Cn1c(=O)c2c(nc(OCc3cccnc3)n2Cc2ccccc2)n(C)c1=O`, for which the activity change was -9.43%.

As to `CC(=O)Nc1ccc(C(=O)OCC(=O)Nc2ccc([N+](=O)[O-])cc2C(F)(F)F)cc1`, the activity change is -1.11%.

Consider `Cn1c(-c2ccccc2)c[n+]2c1CCCCC2`, for which the activity change was -10.2%.

In the case of `CC1(C(=O)NS(=O)(=O)c2ccc3ccccc3c2)CCN1C(=O)C1(c2ccc(Cl)cc2)CCC1` (centres undefined), the activity change was 53.2%.

Take `CN(C(=O)CSc1nncc2ccccc12)C1CCCCC1`: the activity change is 0%.

Turning to `COc1ccc(C(C)=O)cc1CN1C(=O)NC2(CCCCC2C)C1=O` (centres undefined), the activity change is -5.22%.

For the compound `Cc1cc(C)c(S(=O)(=O)NN=C2c3ccccc3[C@H]3Cc4csc[n+]4[C@@H]23)c(C)c1`, the activity change was -3.78%.

Regarding `Cc1cc2[nH]ncc2cc1NC(=S)NC(=O)c1ccccc1`, the activity change was -1.02%.

On to `Cc1ccc(-c2csc(NC3OC(=O)c4ccccc43)n2)cc1` (centres undefined), for which the activity change is -99% (active).

Regarding `Cc1cc2c(cc1C)N(Cc1ccccc1)C1=NCCCN12`, the activity change is -58.1% (active).

As for `NS(=O)(=O)c1ccc(CCNC(=O)CNC(=O)Cc2ccccc2)cc1`, the activity change is 12.6%.

On to `COc1cc(C(O)c2nc(-c3cccc(C(=O)O)c3)cs2)ccc1F` (centres undefined), for which the activity change was 1.15%.

With `CCc1nc2ccc(C(=O)Nc3ccc(OC)c(OC)c3)cn2c1N(C)C(=O)c1cccc(OC)c1`, the activity change is -8.18%.

`Cc1cc(C(C)(C)C)cc(S(=O)(=O)Nc2ccc(C(=O)O)cc2)c1C`: the activity change is 0%.

As for `O=C1NC[C@H](CCCCN2CCN(CCc3ccccc3)C(=O)C2=O)N(CC2CCCCC2)C1=O`, the activity change is -14.3%.

On to `NC(=O)C1CCN(C(=O)COc2cccc3cccnc23)CC1`, for which the activity change is 0.882%.

`CCCCN(C(=O)c1cccc(N2C(=O)c3ccccc3C2=O)c1)c1c(N)n(CCCC)c(=O)[nH]c1=O`: the activity change was 13%.

As to `CCC1=C(OC(=O)N(CC)CC)N2C(=O)OC(=NCC3CC3)[C@]2(C)[C@H]2C1=CC[C@H]1C(=O)N(CC(=O)OC)C(=O)[C@H]12`, the activity change is 25%.

Turning to `CN1C(=O)C(CC(=O)Nc2ccccc2)S/C1=N/c1nccs1` (centres undefined), the activity change is -2.9%.

On to `CCOc1ccc(NC(=O)COc2ccc(S(=O)(=O)N3CCCC3)cc2)cc1`, for which the activity change is 5.76%.

Regarding `Cc1ccccc1N/N=C/c1ccc(N2CCOCC2)cc1`, the activity change is 0.147%.

For `Cn1ccc(=Nc2ccc(NC(=O)c3ccc(N=c4ccn(C)c5ccc([N+](=O)[O-])cc45)cc3)cc2)cc1`, the activity change is -20.4%.

For the compound `Cc1ccc(F)c(S(=O)(=O)NC(=O)C2(C)CCN2C(=O)CCc2cccs2)c1` (centres undefined), the activity change was 0.428%.

As for `O=C(O)c1ccccc1N=N/C(=N/Nc1cc(S(=O)(=O)O)ccc1O)c1ccccc1`, the activity change was -57.4% (active).

As for `CC1CCN(C(=O)c2ccccc2NC(=O)Cc2ccccc2)CC1`, the activity change was 29.6%.

`CCOC(=O)c1c(CN2CCOCC2)n(-c2ccccc2)c2ccc(O)cc12`: the activity change was -54.1% (active).

As for `O=C(COC(=O)c1ccc(O)cc1O)NC(=O)c1ccccc1`, the activity change is 13.5%.

`CC1=NC2(CCCc3c2no[n+]3[O-])N(O)C1(C)C` (centres undefined): the activity change is 1.59%.

Turning to `O=[N+]([O-])c1ccccc1S(=O)(=O)Nc1cccc2cccnc12`, the activity change was -99.8% (active).

In the case of `Cn1c(Nc2cccc(Cl)c2)nc2ccccc21`, the activity change was -6.01%.

With `CCOC(=O)C1CCCN(C(=O)C2CCN(S(=O)(=O)c3ccc(Cl)c(C(F)(F)F)c3)CC2)C1` (centres undefined), the activity change is 16.1%.

The values are drawn from PubChem BioAssay AID743279 (National Center for Advancing Translational Sciences (NCATS), 2014).
